Our source for the Potency and max response, negative = inhibition values is PubChem BioAssay AID1478 (National Center for Advancing Translational Sciences (NCATS), 2009).

Screen size: about 200,000 compounds; about 860 (0.43%) were called active. The full list was thinned out, with actives kept by preference. A number with no mark means an inactive call. The call rests on the fitted dose curve; in most records, active means well fitted inhibition curve with a large enough effect; inconclusive means small, poorly fitted or top-dose-only effect; inactive means flat fitted curve, though single readings scatter.
Potency means the concentration at half of the fitted maximal effect.

Chain of Cruzipain (Trypanosoma cruzi) (P25779 123-467 limits assumed): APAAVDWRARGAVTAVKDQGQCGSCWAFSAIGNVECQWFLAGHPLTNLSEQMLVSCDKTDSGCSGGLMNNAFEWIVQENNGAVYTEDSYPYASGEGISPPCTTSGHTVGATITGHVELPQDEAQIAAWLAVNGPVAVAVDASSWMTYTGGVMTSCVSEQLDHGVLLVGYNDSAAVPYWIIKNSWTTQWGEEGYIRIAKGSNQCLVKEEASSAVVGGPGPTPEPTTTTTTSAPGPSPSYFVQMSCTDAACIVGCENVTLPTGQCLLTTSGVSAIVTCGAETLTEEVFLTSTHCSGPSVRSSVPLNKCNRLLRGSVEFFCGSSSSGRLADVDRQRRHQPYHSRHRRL

The target of this assay is Cruzipain (Trypanosoma cruzi) (UniProt P25779). As to the kind of experiment: qHTS Assay for Promiscuous and Specific Inhibitors of Cruzain (with detergent). Further: nearly all actives have a fitted effect of over 40% in size. To be noted: purified cruzain, Z-FR-AMC fluorescence, 0.01% Triton. Here is the method:
Cruzain (3.4.22.51) is a cysteine protease from the tropical parasite Trypanosoma cruzi. Dual qHTS experiment was performed against the NCGC compound collection in order to 1) identify novel inhibitors of the enzyme and 2) profile the compound collection for promiscuous inhibitors operating via colloidal aggregation (by performing detergent-free and detergent-containing comparison screens). Cruzain was assayed by the use of fluorogenic coumarin-based substrate Z-FR-AMC: proteolytic cleavage releases AMC, whose fluorescence is measured at 360 nm excitation and 450 nm emission. Purified cruzain was supplied by the labs of Prof. James McKerrow and Brian Shoichet, UC San Francisco.
This assay had 0.01% Triton X-100 concentration. See also releated assay "qHTS Assay for Promiscuous and Specific Inhibitors of Cruzain (without detergent)" with 0.00005% Triton X-100.
See following references for additional details:
Assay Provider: Shoichet, Brian; University of California, San Fancisco
Screening Center PI: Austin, C.P.
Screening Center: NIH Chemical Genomics Center [NCGC]
Buffer: 100 mM Sodium Acetate, pH 5.5, 5 mM DTT, Triton X-100 concentration: 0.01%.
Buffer in columns 3 and 4 as negative control (no enzyme).
Substrate solution: 2 uM final concentration of Z-FR-AMC (catalog number I-1160, Bachem) dispensed throughout the plate.
Enzyme: 1.5 nM Cruzain final concentration in columns 1, 2, 5-48. Column 1 is neutral (100% activity). Column 2 contained titration of covalent inhibitor K11777, starting concentration 1 mM, then 1:2 dilution in duplicate).
Three uL of enzyme or buffer were dispensed to 1536-well Greiner black solid bottom plates. Compounds and controls (23 nL) were transferred via Kalypsys PinTool. The plates were incubated for 15 min at room temperature, and then 1 uL of substrate solution was added to start the reaction. The plates were immediately transferred to and read 4 times every 30 seconds for 2 min on ViewLux High-throughput CCD imager (Perkin-Elmer) using 360 nm excitation and 450 nm emission fluorescence protocol. The fluorescence intensity difference between the third and the first time points (time lapse of 60 seconds) was used to compute reaction progress.
Background: Quantitative high-throughput screening tests each substance at several concentrations.
Take `COc1ccc(Cl)cc1NC(=O)COC(=O)C(CC(C)C)N1C(=O)C2CC=CCC2C1=O` (stereo not given): the Potency was 12.6 µM (active).

With `O=C1CCCc2cc(S(=O)(=O)N3CCCC(C(=O)NCc4ccccc4)C3)ccc2N1` (stereo not given), the max response, negative = inhibition was -1.43%.

Turning to `COc1ccc(C(=O)N2CC3(C)CC2CC(C)(C)C3)cc1OC` (stereo not given), the max response, negative = inhibition is -2.5%. Same read-out and setting: the result for `Cc1nn(C(C)C(=O)NCCc2ccccc2)c(=O)c2c1sc1ccccc12` (stereo not given) reads -6.56%.

On to `O=S(=O)(c1ccc2nc(NCc3ccccc3Cl)ccc2c1)N1CCCCC1`, for which the max response, negative = inhibition is -1.7%. Still for that read-out and setting: the figure for `COc1cc(OC)cc(C(=O)Nc2cc3nn(-c4ccccc4)nc3cc2Cl)c1` is 6.82%; for `Nc1nc(SCc2ccccc2Cl)n[nH]1` it is 1.94%; for `CCOc1ccc(CNC(=O)C2CCCN(c3nnc(C)c4c(C)n(-c5ccccc5)nc34)C2)cc1` (stereo not given) it is -6.21%. On the same count and under the same terms, the figure for `O=C(CS(=O)(=O)c1cccc2nsnc12)N1CCN(c2cccc(Cl)c2)CC1` is -2.29%.

Consider `COc1ccc(OC)c(-n2nnc(-c3nc(-c4cc(OC)c(OC)c(OC)c4)no3)c2C)c1`, for which the max response, negative = inhibition is 2.73%. In the case of `CCN(c1ncnc2c1cnn2-c1ccc(C)cc1)C1CCCCC1`, the max response, negative = inhibition is 1.62%. For `CCOc1ccc(C(NC(=O)c2cc(OC)c(OC)c(OC)c2)c2cc(Cl)c3cccnc3c2O)cc1` (stereo not given), the max response, negative = inhibition was 1.88%. For `O=C1CCCN1CCCNc1ncnc2c1[nH]c1ccccc12`, the Potency is 15.8 µM (active).

Turning to `Cc1ccc(-n2c(SCC(=O)Nc3ncc(Cl)cc3Cl)nc3ccccc32)cc1`, the max response, negative = inhibition is 0.0613%.

`Cc1ccc(C)c(NC(CC(=O)c2ccccc2)C(=O)OCC(=O)c2cccs2)c1` (stereo not given): the max response, negative = inhibition is -3.94%. `O=C(NCc1ccccc1Cl)C1=Cc2cc(Br)ccc2OC1`: the max response, negative = inhibition was -4.23%. For `CC(=O)c1c(O)c(C)c(O)c(Cc2c(O)c3c(c(C(=O)/C=C\c4ccccc4)c2O)OC(C)(C)C=C3)c1O`, the Potency was 31.6 µM (active).

Take `CN(C)c1ccc(-c2nc(NCCN3CCOCC3)c3ccccc3n2)cc1`: the max response, negative = inhibition is -4.87%.

Turning to `Clc1ccccc1SCc1nc2ccccc2[nH]1`, the max response, negative = inhibition is -1.73%. In the case of `Cc1ccc(C2C=C(c3ccc(Cl)cc3)Nc3nc(NC(=O)CCC(=O)O)nn32)cc1` (stereo not given), the max response, negative = inhibition was 0.942%.

For `CC(=O)NC1=NN(C(C)=O)C(C)(CCS(=O)(=O)c2ccc(Cl)c(Cl)c2)S1` (stereo not given), the max response, negative = inhibition was -3.08%. In the case of `Fc1ccc(-c2nc(Nc3cccc(Cl)c3)nc3c2COc2ccccc2-3)cc1`, the max response, negative = inhibition was -3.92%. For `CC(=O)NC1=NN(C(C)=O)C(C)(c2ccc(Cl)s2)S1` (stereo not given), the Potency was 28.2 µM (active). Turning to `CCOC(=O)c1cc2c(=O)n3ccccc3nc2n(Cc2ccco2)c1=NC(=O)c1ccc(F)cc1`, the max response, negative = inhibition was -23.1%. Still for that read-out and setting: the result for `CCOC(=O)c1ccc(-n2c(CCC(=O)O)ccc2-c2ccccc2)cc1` reads -12%. Turning to `CCOc1ccccc1NC(=O)CSc1ncc(S(=O)(=O)c2ccc(C(C)(C)C)cc2)c(=O)[nH]1`, the Potency is 28.2 µM (active). Regarding `O=c1cc2nc(-c3ccccc3)nc(SCCOc3ccc(Cl)cc3)n2[nH]1`, the max response, negative = inhibition was 0.045%. As for `CCOC(=O)C1CCN(C(c2ccc(F)cc2)c2sc3nc(-c4ccco4)nn3c2O)CC1` (stereo not given), the max response, negative = inhibition was -3.73%. Take `COc1ccc(C)cc1-n1nnnc1SCC(=O)c1cc(C)n(Cc2ccco2)c1C`: the max response, negative = inhibition was -1.61%.

Regarding `Cc1ccccc1CN1CCC(CNC(=O)c2c(C)oc3ncnc(N4CCCCC4)c23)CC1`, the max response, negative = inhibition was 1.4%. `Cc1ccccc1CSCCNC(=O)C1CCN(S(=O)(=O)Cc2ccccc2)CC1`: the max response, negative = inhibition was -4.58%. The same measure, in the same setting: the result for `CCN(CC)CCNc1ncnc2c1cnn2-c1cc(Cl)ccc1C` reads 0.243%; that for `COc1ccccc1NC(=O)C(=O)c1cc(C)n(-c2ccccc2F)c1C`, -2.07%; that for `COc1ccccc1/C=C/C1=NC(=C\N(C)C)/C(=O)O1`, -17.3%. Regarding `CCOc1ccc(NC(=O)c2cc3c(=O)n(Cc4cccs4)ccc3nc2C)cc1`, the max response, negative = inhibition was -4.36%. On to `c1ccc(Nc2nc(N3CCOCC3)c3ccccc3n2)cc1`, for which the Potency is 14.1 µM (active). For `COc1ccc(Cn2ccn(CC(=O)Nc3cc(C)ccc3C)c(=O)c2=O)cc1`, the max response, negative = inhibition was -6.93%.

For the molecule `COc1ccc(OC)c(-n2nnc3c(sc4nc(C)c(Br)c(C)c43)c2=O)c1`, the max response, negative = inhibition was -8.66%. `O=C(COC(=O)[C@H](Cc1ccccc1)NC(=O)c1cccs1)Nc1cc(F)ccc1F`: the Potency is 20 µM (active).

For the molecule `CC(C)c1ccc(NC(=O)Cn2nnc(C(=O)NCCc3ccccc3)c2N)cc1`, the max response, negative = inhibition was 0.0037%. In the case of `Clc1ccccc1CSc1nncn2c1cc1occc12`, the max response, negative = inhibition was -2.67%. Turning to `COc1cccc(NC(=S)NCCCN2CCOCC2)c1`, the max response, negative = inhibition is -2.47%. The same measure, in the same setting: the result for `CCOc1ccc(CNC(=O)C2CCCN(S(=O)(=O)N(CC)c3ccc(OCC)cc3)C2)cc1` (stereo not given) reads 3.48%; that for `COc1ccc(-n2c(=O)c3c(c4cc(OC)ccc4n3C)n(Cc3cccc(C)c3)c2=O)cc1`, -1.25%.

Consider `Clc1ccccc1CSc1nnc(-c2ccco2)c(-c2ccco2)n1`, for which the Potency was 25.1 µM (active).
